These results are taken from the supplement of paper PMC6555819.

For the experiment, the system named is RARb homodimer (NR concentration 270 nM). In words: PBM binding z-score (relative to random genomic background probes); higher = stronger binding; sequences stand for … in GC…GCGATTGACAGCGTAGAATGAAGG
In short, it runs like this:
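Scanned fluorescence from custom Agilent 4×180K protein-binding microarrays was regression-normalized. Binding z-scores use random background probes as reference. Ligand-free nuclear receptor dimers were incubated on the arrays for 1 h and detected with antibodies against each partner (one per run).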
In turn, TCTTGTAGATCAATAGAGGTTAATAAAGTGCGCT came in with a PBM binding z-score of 1.15.

The sequence GGAACGAGGGCAAGTTGATATCAGAGTTTGATGG yielded a PBM binding z-score of 1.7.

Turning to CGTCAAAGTTCAACTAAGGTAACGTGAAGCACGC, the PBM binding z-score came to 4.14.

CTCGAAAGGTCGTGCTCAGGTGTGTATACCAAAC gave a PBM binding z-score of 2.72.

TCTAGTTGGTCACGGAGGTCACACATGACGGGTA: the PBM binding z-score came to 4.7.

As to CCGACTGGGGCATAAGGTTACCATAAGCCAGCCC, the PBM binding z-score is 1.69.

As for TAGCCTAGGTCATGGGCTAGTATACCACGCGAAC, the PBM binding z-score was found to be 2.79.

With CCTTCCGGGTCAAGGTTATAGCACGGGTGGTACG, the PBM binding z-score is 3.39.

On to TCATATAGGTCATACAGGTGAAAGTCGGCATCTA, for which the PBM binding z-score was 3.8.

ACTATTAGTTGACTTAGGGCAAACGATACGACGC showed a PBM binding z-score of 0.722.

GAAACGAGGGCAAAGTTGATAGCATCTGTCGACG returned a PBM binding z-score of 1.33.

Turning to ACAGACAGGTGACTGAAGGTAACTCAGCTGGACG, the PBM binding z-score was 0.000361.

In turn, TGAAGGAGGTTATAAGATCAGGGAACGTTGCAAA had a PBM binding z-score of 0.457.

Sequence TATTGTAGATCAAGCAGGTTAAGAAAGCCTGAGT displayed a PBM binding z-score of 0.00937.

In turn, TGTCAAAGTTCAAAGGTAACTTAAGTATCCACAC showed a PBM binding z-score of 3.71.

Take TCTTGTAGATCAAAGGTTACGAAAGCCGAAGCCT: the PBM binding z-score was found to be 1.9.

As to ATATGTAGGTTAAGGGCCATTCAGGTTGGTTCGC, the PBM binding z-score came out at 1.36.

As to TCTGCTAGGTCCGTTGGTCAGCTAACGAGCTGCC, the PBM binding z-score was -0.396.

The sequence CGTCAAAGTTCAAATAAGGTAACGTAAAGCACGC displayed a PBM binding z-score of 4.02.

As for TCTATTAGTTGATTCGGGCAACCGAAACAGCGGA, the PBM binding z-score came to 0.249.

For CATACAGGATCAGCTAGGCCAGAGTAGGGACGGC, the PBM binding z-score was -0.0161.

For the sequence ACAGGCAGGTGAGTGAAGGTAACTCAGCTGGACG, the PBM binding z-score came out at 0.0493.
